In PubChem BioAssay one finds z-score and composite z-score data, which are given here for twelve compounds.

Experiment [1] in a line: HepG2 liver cancer cell viability effects, profiling panel, resazurin fluorescence, 24 h, PK04 Diversity Set (AID 1172). Also: test concentration not given here. As to conditions: higher = more signal.
Experiment [2] is described as follows: basal S. cerevisiae growth modulation, no modifier, primary screen, OD600, strain BY4716, 24 h, basal condition (AID 1173). As to conditions: OD600, 24 h, higher = more signal, called active from +8 up or from −8 down.
Experiment [3] can be described thus: MM1S myeloma cell viability, profiling panel, resazurin fluorescence, basal, 24 h, PK04 Diversity Set (AID 1174).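 Also: MM1S multiple myeloma cell line; test concentration not given here.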 As to conditions: higher = more signal, called active from +8 up or from −8 down.
In experiment [4] the target is Dihydroorotate dehydrogenase (quinone), mitochondrial (Plasmodium falciparum (isolate 3D7)) (UniProt Q08210). Description: PfDHODH enzyme inhibitors, primary screen, biochemical, C-terminal His tag, absorbance 600 nm (AID 1175).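 Also: recombinant parasite enzyme with a five histidine tag at its C terminus; test concentration not given here.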 As to conditions: DCIP absorbance 600 nm, higher = more signal, called active from +8 up or from −8 down.
Sequence of Dihydroorotate dehydrogenase (quinone), mitochondrial (Plasmodium falciparum (isolate 3D7)) (Q08210 whole entry, looked up): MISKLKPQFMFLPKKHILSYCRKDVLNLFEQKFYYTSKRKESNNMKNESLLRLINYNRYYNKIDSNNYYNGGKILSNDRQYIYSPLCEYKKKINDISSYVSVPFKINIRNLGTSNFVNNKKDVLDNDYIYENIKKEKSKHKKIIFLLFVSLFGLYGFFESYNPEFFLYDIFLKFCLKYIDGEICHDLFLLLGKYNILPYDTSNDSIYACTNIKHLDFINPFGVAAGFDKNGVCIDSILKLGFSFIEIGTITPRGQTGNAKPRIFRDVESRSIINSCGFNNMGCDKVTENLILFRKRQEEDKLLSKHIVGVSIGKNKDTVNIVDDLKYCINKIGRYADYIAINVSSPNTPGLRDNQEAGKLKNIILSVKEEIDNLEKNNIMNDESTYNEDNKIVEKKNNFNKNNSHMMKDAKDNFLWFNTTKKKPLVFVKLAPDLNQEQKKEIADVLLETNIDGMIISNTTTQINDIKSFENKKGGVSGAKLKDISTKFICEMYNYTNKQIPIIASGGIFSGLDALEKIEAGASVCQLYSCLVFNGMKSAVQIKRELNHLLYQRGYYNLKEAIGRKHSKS
Experiment [5] is described as follows: P. aeruginosa biofilm formation inhibitors, primary screen, strain PAO1, LB-PBS medium, absorbance 600 nm (AID 1176). Also: test concentration not given here. As to conditions: P. aeruginosa PAO1 growth/biofilm, A600, 12 h; higher = more signal.
Experiment [6] in a line: S. cerevisiae RM11-1a growth modifiers, primary screen, strain RM11-1a, OD600, basal, 24 h (AID 1177).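 Also: cultures grown under basal conditions with no added stressor; test concentration not given here.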 The note with it: OD600, 24 h, higher = more signal, called active from +8 up or from −8 down.
The nature of experiment [7]: E. coli acrAB mutant growth effects, primary screen, E. coli filamentation inducers, strain DRC39, OD650, 24 h (AID 1178).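 Also: growth measured as culture turbidity by optical density at 650 nm; test concentration not given here.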 The note with it: higher = more signal, called active from +8 up or from −8 down.
Experiment [8] is described as follows: E. coli acrAB mutant growth effects, primary screen, E. coli filamentation inducers, strain DRC39, OD650, 48 h (AID 1179).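 Also: screen aims at cell division blockers that make cells filament.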 As to conditions: E. coli DRC39 delta-acrAB growth, higher = more signal, called active from +8 up or from −8 down.
Experiment [9] is described as follows: RPMI8226 myeloma cell viability, profiling panel, resazurin fluorescence, basal, 24 h, PK04 Diversity Set (AID 1180).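 Also: RPMI8826 multiple myeloma cell line at 5000 cells per well; test concentration not given here.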 The note with it: higher = more signal.
Experiment [10] has as its target E3 ubiquitin-protein ligase XIAP (Homo sapiens) (UniProt P98170). Description: XIAP binders, primary screen, biophysical, small-molecule microarray, fluorescence 635 nm (AID 1181).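 Also: score merges 667 nm emission and signal to noise over triplicate slides.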 The note with it: small-molecule microarray binding, higher = more signal.

Active and inactive are the calls of the source. Unless noted, no rule for the calls is given here.

Sequence of E3 ubiquitin-protein ligase XIAP (Homo sapiens) (P98170 whole entry, looked up): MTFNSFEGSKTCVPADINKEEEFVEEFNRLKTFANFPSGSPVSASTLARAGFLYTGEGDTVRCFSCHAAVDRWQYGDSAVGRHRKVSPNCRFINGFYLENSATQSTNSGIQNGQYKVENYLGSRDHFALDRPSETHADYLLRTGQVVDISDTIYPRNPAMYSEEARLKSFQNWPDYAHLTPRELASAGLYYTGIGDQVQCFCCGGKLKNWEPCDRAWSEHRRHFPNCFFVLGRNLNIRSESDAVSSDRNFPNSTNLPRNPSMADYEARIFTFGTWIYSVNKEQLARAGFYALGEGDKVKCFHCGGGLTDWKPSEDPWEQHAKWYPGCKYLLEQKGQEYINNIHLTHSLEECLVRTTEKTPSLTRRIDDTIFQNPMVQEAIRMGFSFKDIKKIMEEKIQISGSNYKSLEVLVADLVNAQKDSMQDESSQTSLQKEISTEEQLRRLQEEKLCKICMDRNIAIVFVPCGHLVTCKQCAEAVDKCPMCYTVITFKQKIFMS

For `CN1C(=O)C2C=CC(C(O)c3cccc(O)c3)N(Nc3ccccc3)C2C1=O` (stereo not given), the z-score is 0.0748 in experiment [1]; 0.655 (inactive) in experiment [2]; -0.462 (inactive) in experiment [3]; -0.159 (inactive) in experiment [5]; 0.837 (inactive) in experiment [6]; -1.32 (inactive) in experiment [7]. The z-score in experiment [8] was -0.17 (inactive); in [9], -2.48. Moreover, the results for the composite z-score in [4] and in experiment [10] were 0.613 (inactive) and -0.0812, respectively.

For the compound `C=CCC(OC(C)=O)[C@@H]1[C@@H](N(Cc2ccc(-c3cccc(C(F)(F)F)c3)o2)C(=O)c2ccc(C)cc2)c2cc(OCCCO)ccc2N1C(=O)c1ccc2ccccc2c1` (stereo not given in full), the z-score in [1] is 0.472; in experiment [2], 0.656 (inactive); in experiment [3] it was 0.845 (inactive); in experiment [5], -0.124 (inactive); in experiment [6] it was 0.544 (inactive); in [7] it was -0.0973 (inactive). Further, the z-score is 0.759 (inactive) in [8] and 1.37 in [9]. Further, the results for the composite z-score in experiment [4] and in experiment [10] were -0.689 (inactive) and -0.0878, respectively.

Turning to `CCCCC(=C=CC[C@@H](O)c1ccccc1OCCO)C[C@@H](O)COCc1ccccc1`, the z-score is -0.202 in experiment [1]; -0.984 (inactive) in experiment [2]; 0.12 (inactive) in [3]; 0.0478 (inactive) in experiment [5]; -2.79 (inactive) in experiment [6]; 0.666 (inactive) in [7]. Besides, the z-score in experiment [8] is 0.406 (inactive); in experiment [9], 0.267. Moreover, the values for the composite z-score in experiment [4] and in experiment [10] were -2.09 (inactive) and 0.0022, respectively.

For `O=C(CS)NCCCCCNC(=O)[C@@H]1C[C@@H]2C(=O)N3CCC[C@H]3C(=O)N2[C@@H]1c1cccc(OCCO)c1`, the z-score in [1] was -0.514; in experiment [2], 0.196 (inactive); in experiment [3] it was -0.374 (inactive); in [5], 0.711 (inactive); in [6] it was 0.119 (inactive); in experiment [7], -0.277 (inactive). Besides, the z-score in experiment [8] was -0.141 (inactive); in experiment [9], -0.664. Further, the values for the composite z-score in experiment [4] and in [10] were -1.8 (inactive) and 0.122, respectively.

Turning to `COC(=O)c1c(CC[C@@H](CO)NC(=O)N[C@H](Cn2cc(C3(O)CCCCC3)nn2)C(C)C)oc(C(C)=O)c1C(=O)OC`, the z-score in [1] was -0.752; in [2] it was -3.03 (inactive); in experiment [3], 0.679 (inactive); in experiment [5] it was -0.24 (inactive); in experiment [6], -0.834 (inactive); in experiment [7], 1.4 (inactive). Also, the z-score was 0.669 (inactive) in [8] and 0.0252 in experiment [9]. Also, the composite z-score in experiment [4] was -4.51 (inactive); in [10] it was -0.102.

In the case of `COc1ccc(-c2cc3c(c(CCc4ccccc4)n2)[Si](C(C)C)(C(C)C)OC3)cn1`, the z-score in experiment [1] is 1.09; in experiment [2], 0.0476 (inactive); in experiment [3], 0.42 (inactive); in experiment [5], -1.29 (inactive); in experiment [6], 0.817 (inactive); in experiment [7], 0.152 (inactive). For the same compound, the z-score in experiment [8] was 0.469 (inactive); in experiment [9], 1.18. Moreover, the composite z-score in experiment [4] was -0.319 (inactive); in [10] it was 0.136.

In the case of `Cc1cc(C)c(C(O)C2C=CC3C(=O)NC(=O)C3N2Nc2ccc(Cl)cc2Cl)c(C)c1` (stereo not given), the z-score was -2.05 in experiment [1]; -3.83 (inactive) in experiment [2]; -1.94 (inactive) in experiment [3]; 1.62 (inactive) in experiment [5]; 0.737 (inactive) in experiment [6]; -0.731 (inactive) in experiment [7]. Also, the values for the z-score in experiment [8] and in experiment [9] were -1.17 (inactive) and -1.81, respectively. Also, the composite z-score in experiment [4] was -0.0825 (inactive); in [10], 0.0251.

For the compound `CCOC(=O)C[C@H]1[C@H](OC(=O)c2ccccc2-c2ccccc2)[C@@H](NC(=O)c2ccc(-c3ccccc3)cc2)c2cc(OCCCO)ccc2N1C(=O)c1ccc2ccccc2n1`, the z-score in [1] is -0.0523; in experiment [2] it was 0.662 (inactive); in experiment [3], 0.128 (inactive); in [5] it was 0.318 (inactive); in experiment [6], 0.752 (inactive); in experiment [7] it was -0.447 (inactive). The figures for the z-score in experiment [8] and in [9] were -0.0565 (inactive) and 0.636, respectively. Further, the composite z-score in experiment [4] is -0.0558 (inactive); in [10], 0.0891.

With `CC(c1ccccc1)C(O)C1C=CC2C(=O)N(c3ccccc3)C(=O)C2N1Nc1ccc([N+](=O)[O-])cc1` (stereo not given), the z-score in experiment [1] is 0.796; in experiment [2] it was 0.326 (inactive); in experiment [3] it was 0.831 (inactive); in [5], 0.449 (inactive); in experiment [6], 0.399 (inactive); in [7], -0.821 (inactive). The z-score in experiment [8] is 0.434 (inactive); in [9] it was 0.538. Also, the composite z-score in experiment [4] is 0.101 (inactive); in experiment [10], -0.334.

As to `OCCCC1=CC(c2ccc(CN3CCCC3)cc2)N(Cc2sc3ccccc3c2Cl)CC1` (stereo not given), the z-score in experiment [1] is -0.516; in [2], -7.47 (inactive); in experiment [3], -0.846 (inactive); in experiment [5], 0.367 (inactive); in experiment [6], 0.922 (inactive); in [7], -0.365 (inactive). Further, the z-score was -1.05 (inactive) in [8] and 0.234 in experiment [9]. The composite z-score was 0.721 (inactive) in experiment [4] and 0.0623 in experiment [10].

Turning to `[N-]=[N+]=Nc1ccccc1C[C@]1(C(=O)N2CCOCC2)N=C(c2ccc(OCCCO)cc2)O[C@H]1c1ccccc1`, the z-score in [1] was 1.32; in experiment [2], -0.576 (inactive); in [3], -1.25 (inactive); in experiment [5] it was -0.608 (inactive); in experiment [6], 1.05 (inactive); in [7], 1.11 (inactive). The z-score in experiment [8] is 0.356 (inactive); in [9], 0.101. For the same compound, the composite z-score in [4] was 0.404 (inactive); in [10] it was 0.0761.

For `[N-]=[N+]=NCc1ccccc1[C@@H]1OC(c2ccc(OCCCO)cc2)=N[C@]1(CCS(=O)(=O)c1ccccc1)C(=O)NCC(O)CO` (stereo not given in full), the z-score in [1] was -0.618; in experiment [2] it was -0.543 (inactive); in [3] it was -0.121 (inactive); in experiment [5] it was 0.563 (inactive); in experiment [6], -0.397 (inactive); in experiment [7], 0.488 (inactive). The z-score was 1.2 (inactive) in [8] and -0.471 in experiment [9]. For the same compound, the composite z-score was -0.716 (inactive) in experiment [4] and 0.0731 in experiment [10].
